High-throughput results deposited in PubChem by National Center for Advancing Translational Sciences (NCATS).
An excerpt weighted towards active compounds, which were near 10% of everything screened.
HP1b binding inh – HP1-beta chromodomain-methylated histone interaction inhibition. P83916. AlphaScreen HP1-beta / biotin-H3K9me3 peptide binding. Potency, µM (highest dose often 114 µM), without a hit: at the highest dose activity change, negative = inhibition, most hits filed as inhibitors. 0.56% of 390,000 active; further: nearly all actives have a fitted effect of over 70% in size
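HP1-beta protein (50 nM final) preincubated 30 min at room temperature with biotinylated H3(1-18)K9me3 peptide (50 nM) in PBS pH 7.4, 0.01% Tween-20, then compound added for 30 min. AlphaScreen streptavidin donor/nickel chelate acceptor beads (10 ug/mL final), 30 min dark, luminescence read.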
G9a inh – G9a (human) methyltransferase inhibition. Q96KQ7. G9a H3K9 monomethylation, AlphaScreen, 2 h. Potency, µM (highest dose often 102 µM), inactives show at the highest dose activity, negative = inhibition, hits mostly inhibitors. 8.8% of 350,000 active. AID 504332; further: on the % scale 0 is the no-effect control and ±100 the full control effect; nearly all actives have a fitted effect of over 75% in size
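Chemiluminescent proximity detection of H3K9 monomethylation, read after 10 min bead incubation in the dark. Reaction: 20 nM G9a, 500 nM biotin-H3K9 peptide, 20 uM SAM cofactor, 2 h, room temperature, following 15 min enzyme-compound preincubation.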
GLS inhibitor – inhibitors of human glutaminase (GLS) | O94925 | GLS enzymatic activity, qHTS titration | Potency, µM (highest dose often 45.5 µM), for the others: top-dose activity change, negative = inhibition, actives largely listed as inhibitors | 0.21% of 410,000 active | AID 624170; further: on the % scale 0 is the no-effect control and ±100 the full control effect
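Assay buffer: 45 mM KH2PO4 pH 8.2, 0.02% Tween-20. hKGA acts on L-glutamine (1 mM solution added); product glutamate is reported by an oxidase/peroxidase Amplex Red coupling, with fluorescence taken at baseline and 30 min.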
BAZ2B block – blocks human BAZ2B | Q9UIF8 | AlphaScreen BAZ2B-H3K14Ac peptide displacement | Potency, µM (top dose mostly 114 µM), for inactives: at the highest dose activity change, negative = inhibition, actives largely listed as inhibitors | 4.4% of 360,000 active; further: on the % scale 0 is the no-effect control and ±100 the full control effect; nearly all actives have a fitted effect of over 60% in size
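BAZ2B (50 nM) with biotin-H3(5-23)K14Ac peptide (50 nM) in PBS pH 7.4, 0.01% Tween-20, preformed 30 min, then compound 30 min at room temperature; top concentration 110uM. AlphaScreen streptavidin donor/nickel chelate acceptor beads (10 ug/mL final), 20 min dark, signal read.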
JMJD2A Tudor – inhibitors of human JMJD2A Tudor domain; O75164; AlphaScreen JMJD2A-Tudor / H3K4me3 peptide binding; Potency, µM (highest dose often 114 µM), for the others: at the top dose activity change, negative = inhibition, usual class: inhibitors; 4.4% of 390,000 active; AID 504339; further: on the % scale 0 is the no-effect control and ±100 the full control effect; nearly all actives have a fitted effect of over 50% in size
Starred values were filed as active, the others as inactive; u = inconclusive; x = not tested or not shown; [ ] = remark or other dose. The call rests on the fitted dose curve; in most records, active means well fitted curve in the direction sought with a large enough effect; inconclusive means small, poorly fitted or top-dose-only effect, or another doubt; inactive means no such curve, though single readings can be large; an effect the other way counts as inactive or inconclusive. Potency means the concentration at half of the fitted maximal effect.

SMILES	HP1b binding inh	G9a inh	GLS inhibitor	BAZ2B block	JMJD2A Tudor
Cc1ccccc1N1CC(c2nc3ccccc3n2Cc2ccc(Br)cc2)CC1=O (stereo not given)	42%	u	5%	-30%	-6%
COc1cc(C)c(CNc2cc(C)cc(C)c2)cc1C	-16%	u	7%	u	89µM*
COc1ccccc1NC(=O)CSc1sc2c(O)cc(=O)[nH]c2c1C#N	-17%	8.9µM*	-2%	u	u
c1csc(-c2nc(NCC3CCCO3)c3ccccc3n2)c1 (stereo not given)	35%	15%	16%	4%	-17%
COc1ccc(/C=N/NC(=O)c2cccc(S(=O)(=O)N3CCCC3)c2)cc1O	34%	23%[12.7 µM]	5%	1%	-21%
Cc1cc2ccccc2n1CCNC(=O)c1cccs1	u	35µM*	-2%	u	u
CCCOc1cccc(C2/C(=C(/O)c3ccc(OC)cc3)C(=O)C(=O)N2CCN(C)C)c1 (stereo not given)	17%	50µM*	25%	2%	-26%
COc1ccccc1CCNC(=O)Cc1c(C)c2cc3c(C)coc3cc2oc1=O	35%	3%[59 µM]	-4%	-2%	-10%
Oc1ccccc1Nc1ccccn1	23%	u	13µM*	-25%	-7%
COc1cccc(-c2sc3ccc(OC)cc3c2-c2ccc(OCCN(C)C)cc2)c1	u	x	-1%	x	28µM*
Cc1cc(C(=S)N2CCOCC2)c(C)n1-c1ccc(Cl)cc1	45µM*	3.2µM*	3%	50µM*	28µM*
CCOC(=O)c1sc2nc3c(SCCC(=O)O)cc(C(=O)c4cc(OC)ccc4O)cn3c(=O)c2c1C	-12%	11µM*	5.6µM*	35µM*	14µM*
Cn1c2ccccc2c2c(C(=O)N3CCN(c4ccccc4)CC3)cn(C3CCCC3)c(=O)c21	-29%	50µM*	4%	u	u
O=C(NCc1ccco1)c1ccc(C(=O)NCc2ccco2)cc1	6%	x	8%	x	-24%
COC(=O)c1c(C)cc(OC(=O)c2c(C)cc(O)c(C=O)c2O)c(C)c1O	x	-12%[2.33 µM]	x	x	x
Cc1ccc(S(=O)(=O)c2nc(-c3ccco3)oc2NCC2CCCO2)cc1 (stereo not given)	26%	10µM*	5%	-36%	-17%
Cc1cc(SCC(=O)N/N=C/c2ccc(O)c(O)c2)c(C)cc1Br	-6%	25µM*	60%	u	-34%
C[C@]12CC[C@@H]3c4ccc(O)cc4[C@@H](O)C[C@H]3[C@@H]1CC[C@@H]2O	x	14%	x	6%	x
COc1ccccc1C(=O)Nc1nc2nc(C)c(Cc3ccccc3)c(=O)n2[nH]1	32%	u	0%	u	-30%
COc1ccc(C(=O)N/C(=C\c2cn(S(=O)(=O)N(C)C)c3ccccc23)C(=O)N2CCCC2)cc1	x	x	-3%	x	x
COCCn1c(C)cc2c(c1=O)C(c1ccccc1F)C(C#N)=C(N)O2 (stereo not given)	28%	-1%[12.7 µM]	1%	6%	-6%
O=C(O)c1cccc(-n2c(/C=C/c3ccc([N+](=O)[O-])cc3)nc3ccccc3c2=O)c1	7%	71µM*	2%	-30%	-25%
O=C(NCc1ccccc1F)C1CCN(c2nnc(-n3cccc3)s2)CC1	2%	-2%[59 µM]	5%	10%[57.1 µM]	-22%
O=C(Cn1c(=O)c2cccn2c2ccc(F)cc21)Nc1cccc(F)c1	22%	-30%[59 µM]	-2%	-11%	-20%
COc1cc(NS(=O)(=O)c2ccc(N/C=C(\C#N)c3nc4ccccc4o3)cc2)nc(OC)n1	-1%	16%[2.33 µM]	14%	u	u
SMILES	HP1b binding inh	G9a inh	GLS inhibitor	BAZ2B block	JMJD2A Tudor
c1ccc2nc3c(nc2c1)c1ccccc1n3CCN1CCOCC1	49%	-7%[12.7 µM]	-2%	16%	-7%
CCOc1cc(/C=C2/C(=O)N(c3ccccc3)N=C2C)ccc1OC(=O)c1ccco1	-21%	u	-24%	45µM*	56µM*
CCOC(=O)c1c(-c2ccc(C)cc2)csc1NC(=O)c1ccc(C(C)(C)C)cc1	25%	-11%[59 µM]	12%	-9%	-11%
COc1cc([N+](=O)[O-])ccc1NC(=O)CN(C)C	23%	-9%[12.7 µM]	3%	15%	-1%
COc1cc2c(cc1OC)CN(C(=O)CCNC(=O)c1ccc(Br)cc1)CC2	15%	u	1%	-4%	-7%
COc1ccc(-c2csc(N3CCN(c4cc5c(cc4Cl)nc(-c4ccncc4)n5CCOCCO)CC3)n2)cc1	21%	28µM*	7%	50µM*	-23%
COc1cc([N+](=O)[O-])ccc1NC(=O)CN1CCc2cc(OC)c(OC)cc2C1	-17%	28µM*	1%	-35%	-35%
CCc1noc(C)c1C(=O)Nc1cc(S(=O)(=O)N2CCOCC2)ccc1OC(C)C	13%	13µM*	-3%	-7%	-16%
O=C(NCc1ccc2c(c1)CCN2C(=O)c1ccncc1)c1ccccc1Cl	24%	8%[59 µM]	-8%	0%	-18%
CC(=O)OCC1=C(C(=O)O)N2C(=O)C(NC(=O)c3ccc(COc4cccc(Cl)c4Cl)o3)C2SC1 (stereo not given)	-4%	32µM*	-18%	50µM*	u
CC(=O)c1cccc(NC(=O)c2noc3c2CCCC3)c1	40%	5%[59 µM]	-7%	-1%	-8%
Cc1ccc2c(c1)c1c(n2CC(O)CN2CCC(C)CC2)CCCC1 (stereo not given)	-25%[57 µM]	u	2%	u	40µM*
CC(=O)N1CCN(c2ccc(NCc3ccc(Br)o3)cc2)CC1	-8%	3%[0.501 µM]	25%	u	u
CN(C)CCOc1ccc(-c2c(-c3ccsc3)sc3ccccc23)cc1	-37%	x	10%	x	50µM*
COc1ccc2[nH]cc(CCNC(=O)Nc3cc(C)cc(C)c3)c2c1	2%	-4%[59 µM]	32%	-31%	u
CCCCn1c(N)c(N(CC(C)C)C(=O)C2CCN(C(=O)c3ccc(Cl)cc3)CC2)c(=O)[nH]c1=O	48%	u	1%	-2%	-5%
CCOc1ccc(=O)n(-c2ccccc2)n1	-13%	38%[59 µM]	-8%	0%	-8%[11.4 µM]
O=C(CN1C(=O)S/C(=C\c2ccc(O)c([N+](=O)[O-])c2)C1=O)Nc1ccc(N2CCOCC2)cc1	u	-3%[0.501 µM]	u	45µM*	56µM*
CN1CCN(c2ccc([N+](=O)[O-])c(-n3nc(-c4ccccc4)c4ccccc4c3=O)c2)CC1	-47%	45µM*	-4%	35µM*	40µM*
O=C(O)c1ccc(S(=O)(=O)c2ccccc2)cc1	38%	-36%[12.7 µM]	0%	-28%	4%
O=C(NC1CCCCC1)N(Cc1nc2ccccc2c(=O)[nH]1)C1CCCCC1	19%	28µM*	14%	u	-5%
O=C1C(=O)N(Cc2cccnc2)C(c2ccccn2)/C1=C(/O)c1ccccc1 (stereo not given)	5%	u	16%	u	u
